RN4220 kill – growth inhibition of S. aureus RN4220, primary screen, OD600; 16 h; inhibition, % (test concentration not listed); hit rate 0.33% among 330,000; in the data active means inhibition above about 85%
PfHsp40 rescue – rescue of yeast from PfHsp40 toxicity, primary screen, S. cerevisiae, ATP luminescence; S. cerevisiae expressing PfHsp40, growth rescue; growth rescue, % at 12.5 µM; hit rate 0.68% among 340,000; in the data active means growth rescue above about 28%, passing the limit was not always enough;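 further: yeast W303a lacking pdr1 and pdr3 grown in galactose medium; growth measured after three days at 30 °C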
Sa ugtP lethal – growth inhibition of ugtP-null S. aureus, primary screen, RN4220 ugtP deletion, OD600; 16 h; growth inhibition, % (test concentration not listed); hit rate 0.54% among 330,000; in the data active means growth inhibition above about 68%
PrPC surface inh – inhibitors of human cell surface prion protein PrPC, primary screen, cell-based, TR-FRET; TR-FRET read-out; inhibition, % at 13.8 µM; hit rate 0.43% among 370,000; in the data active means inhibition above about 24%
VHR inh abs – VHR1 phosphatase inhibitors, primary screen, biochemical, absorbance, uHTS. Dual specificity protein phosphatase 3 (Homo sapiens), P51452. recombinant VHR phosphatase, pNPP absorbance. inhibition, % at 13.3 µM. hit rate 0.52% among 290,000; in the data active means inhibition above about 50%
Target sequence (P51452 whole entry, looked up): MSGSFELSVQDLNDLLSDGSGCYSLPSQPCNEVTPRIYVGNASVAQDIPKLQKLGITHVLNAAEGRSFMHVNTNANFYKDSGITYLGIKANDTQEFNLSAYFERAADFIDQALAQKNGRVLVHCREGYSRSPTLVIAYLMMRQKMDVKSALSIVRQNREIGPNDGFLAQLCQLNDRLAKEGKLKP
Hits are given with their value; i = inactive; ? = inconclusive; nt = not tested or not shown; ! = not active in a repeat. In the library only some 1.8% were active in any assay of this set; here they are far more common.

SMILES	RN4220 kill	PfHsp40 rescue	Sa ugtP lethal	PrPC surface inh	VHR inh abs
CSc1nsc2nc(=O)c(/C=C3\C(C)=Nc4ccc(C)cc43)c(N)n12	i	i	i	i	i
O=C(C=Cc1ccccc1)c1cc(Br)ccc1O	i	i	i	i	nt
CNCC(CC1CCCCC1)NCC(Cc1ccccc1)NCCC12CC3CC(CC(C3)C1)C2 (centres undefined)	100.4	nt	100.7	nt	nt
O=C1/C(=C\c2ccc(O)c(O)c2)SC(=S)N1Cc1ccccc1	i	i	99	i	i
NC(N)=NC(=O)c1nc(Cl)c(N)nc1N	i	i	98!	i	i
Cc1cc(C(=O)NN=Cc2c(C)[nH]c3ccccc23)n[nH]1	i	nt	i	nt	nt
CCOC(=O)[C@]12Cc3cc(OC)c(OC)cc3C1N(Cc1ccccc1)C(=O)c1ccccc12 (some centres undefined)	i	nt	i	nt	nt
O=C(COC(=O)c1ccc(Cl)nc1)Nc1ccc(S(=O)(=O)N2CCCC2)cc1	i	i	i	i	i
CC1CN(C(C)CO)C(=O)c2cc(NC(=O)C3CC3)ccc2OC1CN(C)C(=O)Nc1ccccc1 (centres undefined)	i	nt	i	nt	nt
Cn1c(=O)c2c(nc3n2CC(CO)O3)n(C)c1=O (centres undefined)	i	i	i	i	59
CCOC(=O)c1cnn(-c2nc(SC)nc3sc4c(c23)CCCC4)c1N	100	i	100	i	i
CCOC(=O)C(O)(NC(=O)c1cccnc1)C(F)(F)F (centres undefined)	84	i	i	i	i
CC=C(C)C(=O)Nc1cccc(C2=NOC3(C2)CC(C(N)=O)N(C(=O)c2cc([N+](=O)[O-])cc([N+](=O)[O-])c2C)C3)c1 (centres undefined)	i	nt	i	nt	nt
COc1ccc(S(=O)(=O)N(CC(=O)N/N=C/c2cccs2)c2cc(C)cc(C)c2)cc1OC	nt	47.6	nt	i	i
O=C(Nc1ccccc1)c1ccc(Br)c(S(=O)(=O)Nc2ccccn2)c1	i	48	i	i	i
C=CCn1c(-c2cc(-c3ccc(C)cc3)nc3ccccc23)n[nH]c1=S	i	413.8	i	i	i
CCCCCC1CCC(c2ccc(/C(N)=N/O)cc2)CC1 (centres undefined)	i	i	100	i	i
CCCCN(CC)S(=O)(=O)c1ccc(C(=O)Nc2nnc(-c3cccs3)o2)cc1	92.9	nt	94.7	nt	i
N[C@@]1(C(=O)O)CCC(C(=O)O)C1 (some centres undefined)	i	nt	i	nt	nt
COC(=O)C1=C(C)NC(C)=C(C(=O)OC)C1c1ccccc1[N+](=O)[O-]	nt	37	nt	i	i
CN(CC(=O)Nc1cccc(F)c1)CC(=O)Nc1cc(S(=O)(=O)N2CCOCC2)ccc1Cl	i	i	i	i	nt
O=C(NN=Cc1ccc([N+](=O)[O-])o1)c1cn2ccc3ccccc3c2n1	i	nt	100.5	nt	nt
CCN(CC)C(=S)NC(=O)c1ccc(OC)c(Br)c1	i	i	i	i	i
COCc1cc(C)nc(OCC(=O)NN=Cc2ccc(-c3cccc([N+](=O)[O-])c3)o2)c1C#N	i	nt	i	nt	nt
CC1(C)CC(=O)CC(=O)C1=NNc1c(Cl)cc(Cl)cc1Cl	i	nt	i	nt	nt
SMILES	RN4220 kill	PfHsp40 rescue	Sa ugtP lethal	PrPC surface inh	VHR inh abs
N#CC1=C(c2ccccc2)/C(=C/c2ccccc2)OC1=O	nt	i	nt	i	i
COc1cc(NC(=O)COc2ccc(-n3ccnc3)cc2)cc(OC)c1	i	i	i	i	i
CCOC(=O)c1cc2c(OC)ccc(OC)c2n1CC(=O)c1ccccc1	i	i	89.4	i	i
N#CC(=Cc1ccc(Cl)cc1)c1n[nH]c(Cn2cncn2)n1	i	nt	i	nt	nt
O=C(CNC(=O)c1sc2ccccc2c1Cl)OCc1ccccc1	i	i	i	i	i
Cc1cccc(Cn2cc(/C=C/[N+](=O)[O-])c3ccccc32)c1	i	i	i	i	i
CCc1nnc(NC(=O)c2ccc(S(=O)(=O)N(CC)Cc3ccccc3)cc2)o1	i	172.2	i	i	i
Clc1ccc(C2C3CN(CC4CCCCC4)C(c4ccccc4)C34CC2(c2ccccc2)C4)cn1 (centres undefined)	i	nt	i	nt	nt
COC(=O)C1=C(c2ccccc2)CC2CCC1N2C(=O)NCc1cccc2ccccc12 (centres undefined)	i	nt	i	nt	nt
CCN1/C(=C/C=C/c2sc3ccccc3[n+]2CC)Sc2ccccc21	nt	254.1	nt	nt	nt
COC(=O)C1=C(c2ccc(F)cc2OCc2ccccc2)CC2CCC1N2C(=O)N1CCCCC1 (centres undefined)	i	nt	i	nt	nt
F[B-](F)(F)c1cc2ccccc2s1	nt	i	nt	i	nt
O=C1CN(C(=O)CNCc2ccccc2)c2ccccc2N1	i	i	i	i	52.4
NC(=NOC(=O)c1cc(-c2ccccc2)nc2ccccc12)c1ccccn1	i	nt	i	nt	nt
CC1CN(C(C)CO)C(=O)c2cccc(NC(=O)C3CCCCC3)c2OC1CN(C)Cc1ccncc1 (centres undefined)	i	nt	i	nt	nt
CC1CCCC=CC(=O)c2c(O)cc(O)cc2CC(=O)O1 (centres undefined)	i	nt	i	nt	nt
Cc1ccnc(NC(=O)c2ccc(COc3c(F)c(F)cc(F)c3F)o2)c1	i	i	i	i	58.2
O=C(/C=C/c1ccc2c(c1)OCO2)c1c(O)n(CCC2=CCCCC2)c(=O)[nH]c1=O	100	i	100	i	i
O=S(=O)(c1ccccc1)N1CCN(c2cccc(Cl)c2)CC1	i	i	i	i	i
CNC(=O)c1c(NC(=O)C2=COCCO2)sc2c1CCN(C(=O)OC)C2	94	i	97	i	nt
CCn1c(=O)c(C(=O)Nc2ccccc2S(N)(=O)=O)c(O)c2ccccc21	i	i	i	i	i
COc1cccc(N2CCN(CC(=O)Nc3ccccc3C(=O)NCc3ccccc3)CC2)c1	i	i	i	i	nt
O=[N+]([O-])/C=C/c1cn(Cc2ccc(Cl)cc2)c2ccccc12	90	i	i	i	i
Cc1ccc(C(=O)NCCN(C)C)c(C)c1	i	i	i	i	i
CSc1ccc(CN(C)CC(=O)Nc2ccc(C)cc2Br)cc1	i	i	90	i	i
SMILES	RN4220 kill	PfHsp40 rescue	Sa ugtP lethal	PrPC surface inh	VHR inh abs
NC1CCN(c2nc3c(cc2F)c(=O)c(C(=O)O)cn3-c2ccc(F)cc2F)C1 (centres undefined)	100	i	99	i	nt
CCn1nnc(-c2ccccc2NC(=O)c2ccc(-n3cnnn3)cc2)n1	i	71	i	i	i
CCOC(=O)[C@]12Cc3c(cc(OC)c(OC)c3OC)[C@H]1N(C1CCCCC1)C(=O)c1ccccc12	nt	nt	nt	31.7	nt
COc1ccc(C2C(C#N)=C(N)Oc3cc(N)ccc32)cc1 (centres undefined)	i	i	i	i	56
C=CCCC(Cc1ccc(F)cc1)C(=O)OC(CNC(=O)C(CC=C)CC(=O)NC(CO)Cc1ccccc1)c1ccccc1 (centres undefined)	i	nt	i	nt	nt
Oc1c(Cl)cc(Cl)c2c1NCCC2	nt	87	nt	i	i
CN(C)c1ccc(/C=C/[N+](=O)[O-])cc1	i	i	i	i	i
CCCC(=O)NC(c1ccc(Cl)cc1)c1ccc2cccnc2c1O (centres undefined)	nt	?	nt	i	i
